Measured values taken from PubChem BioAssay AID504834 (National Center for Advancing Translational Sciences (NCATS), 2011).
The campaign covered roughly 320,000 compounds. About 22,000 (6.9%) were called active. Inconclusive results (about 27%) are left out. Calls come from the whole dose curve; as a rule, active = well fitted inhibition curve with a large enough effect; inconclusive = small, poorly fitted or top-dose-only effect, or another doubt; inactive = no such curve, though single readings can be large or run the other way. What follows is part of a selection rich in actives, with near analogues and random picks from the rest. Where a call stands in place of a potency, no number is given.

experiment: Primary qHTS for delayed death inhibitors of the malarial parasite plastid, 96 hour incubation; details: P. falciparum luciferase reporter growth; series mostly up to 28.7 µM
Procedure, shortened: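 Compounds incubated with erythrocytes infected by luciferase-expressing P. falciparum (2% hematocrit, 0.05% parasitemia final) for 96 hours, 37 C in 5% CO2. Growth inhibition scored as decreased luciferase luminescence.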
Potency is the fitted concentration of half-maximal effect.

Structure (SMILES) | Potency
Cc1cc(C(=O)N/N=C/c2ccccc2[N+](=O)[O-])c(C)o1 | inactive
Cc1nc2ccccc2n1CC(=O)N/N=C/c1cccnc1 | inactive
Cc1cccc(OCCNC(=O)CSc2ccc(C(F)(F)F)cc2[N+](=O)[O-])c1 | inactive
CCOc1cccc2cc(C(=O)OCC(=O)Nc3c(C)cccc3CC)c(=O)oc12 | inactive
COc1cccc(C(=O)Nc2nnc(S(=O)(=O)N3CCCCC3)s2)c1 | inactive
CCCC(C)C(=O)NCc1ccncc1 (stereo unspecified) | inactive
Cc1ccc2[nH]c(=O)c(CC(=O)O)c(-c3ccccc3)c2c1 | inactive
Cc1cc(C)nc(N/N=C/c2ccncc2)n1 | inactive
N#CCC(=O)Nc1ccc(C(=O)OCC(=O)Nc2sc3c(c2C#N)CCCC3)cc1 | inactive
CCCCCN(C(=O)CCC(=O)OCC(=O)NC1CCC(C)CC1)c1c(N)n(CCCC)c(=O)[nH]c1=O (stereo unspecified) | 14.7 µM (active)
Cc1c(Br)c([N+](=O)[O-])nn1CC(=O)Nc1sc2c(c1C(=O)OC(C)C)CCC(C)C2 (stereo unspecified) | inactive
C[n+]1cc(-c2ccccc2)oc1-c1ccccc1 | inactive
Cc1cccc(OCC(O)CN2CCN(S(=O)(=O)c3ccc(C)cc3C)CC2)c1 (stereo unspecified) | 6.57 µM (active)
CCCCn1c(N)c(N(CCOC)C(=O)c2cccc(OCc3ccccc3)c2)c(=O)[nH]c1=O | inactive
N#Cc1ccc(/C=C2\CCn3c2nc2cc(C(=O)O)ccc2c3=O)cc1 | inactive
O=C(NCc1ccccc1)C(c1ccccc1)N(C(=O)c1csnn1)c1ccc(F)cc1 (stereo unspecified) | inactive
CN(CC(=O)NCC(c1ccccc1)N1CCCC1)S(=O)(=O)c1ccc(Cl)cc1 (stereo unspecified) | 8.28 µM (active)
CCOc1ccc(NC(=O)CCC(=O)NNC(=O)NC2CCCCC2)cc1 | inactive
S=C(NCCC1=CCCCC1)Nc1ccccc1 | 0.586 µM (active)
CC(C)(CNC(=O)CNC(=O)C1CCCCC1)N1CCOCC1 | inactive
O=C(CSc1ccccc1)Nc1nnc(/C=C/c2ccccc2)s1 | inactive
O=C(NNC(=O)c1cc(S(=O)(=O)N2CCCCC2)ccc1Cl)c1ccccc1O | inactive
CC1(C)Oc2ccc3ccc(=O)oc3c2/C(=N/O)C1=O | inactive
Cc1ccccc1OCC(=O)Nc1nc(C)c(C(=O)N(C)C)s1 | inactive
CCOC(=O)CSc1nnc(NC(=O)C2CC(=O)N(c3ccc(F)cc3)C2)s1 (stereo unspecified) | 14.7 µM (active)
O=C(CN(C(=O)c1nsc(Cl)c1Cl)c1cccc(F)c1)NC1CCCC1 | inactive

Structure (SMILES) | Potency
Cc1cccc(NC(=O)/C=C/c2ccc3c(c2)OCO3)n1 | 9.28 µM (active)
c1ccc(-c2cc(N3CCCCC3)c3ccccc3n2)cc1 | 9.28 µM (active)
CCNCc1cc2cc(C)ccc2[nH]c1=O | inactive
Cc1ccccc1N1CCN(CCCOc2ccc3c(C)cc(=O)oc3c2)CC1 | inactive
CCC(=O)Nc1ccc2c(c1)nc(CCN1CCN(c3ccccn3)CC1)n2C | inactive
Cc1ccccc1OC(=O)Cn1c(C(F)(F)F)nc2ccccc21 | inactive
CC(=O)c1ccc(NC(=O)C2CC(=O)Nc3nc4ccccc4n32)cc1 (stereo unspecified) | inactive
COc1cc(C(C(=O)NC2CCCC2)N(Cc2ccccc2)C(=O)c2snc(C(N)=O)c2N)ccc1O (stereo unspecified) | inactive
O=C(Nc1cccn(Cc2ccccc2Cl)c1=O)NC1CCCCC1 | inactive
O=C(Nc1ccccc1)/C(=C\c1ccco1)NC(=O)c1ccco1 | inactive
CC(C(=O)N(C)CC(=O)Nc1ccccc1C(F)(F)F)N1C(=O)c2ccccc2C1=O (stereo unspecified) | inactive
CN(C(=O)CSc1nnc(-c2ccc3c(c2)OCO3)o1)C1CCS(=O)(=O)C1 (stereo unspecified) | inactive
CSc1nnc(NC(=O)c2nc(S(=O)(=O)Cc3ccc(C)cc3)ncc2Cl)s1 | inactive
Nc1c(N(Cc2ccco2)C(=O)c2cccc(F)c2)c(=O)[nH]c(=O)n1Cc1ccccc1 | inactive
Cc1ccc(S(=O)(=O)NCCC(=O)NC2CCN(Cc3ccccc3)CC2)cc1 | inactive
CC(=O)Nc1ccc(C(=O)/C=C/c2ccc[nH]2)cc1 | inactive
CC(=O)Nc1cccc(C(=O)OCC(=O)c2ccc3c(c2)OCO3)c1 | inactive
O=C(Cc1ccc(-c2ccccc2)cc1)NC(c1ccccc1)c1ccccc1 | inactive
COC(=O)C1=C(C)NC2=C(C(=O)c3ccccc32)C1c1ccc(-c2ccc(C(=O)O)cc2)o1 (stereo unspecified) | inactive
O=C(NCCCN1CCCC1=O)c1cccc(S(=O)(=O)NCc2ccccc2)c1 | inactive
COc1ccc(/C=C(\C#N)C(=O)OCC(=O)N(C)C2CCS(=O)(=O)C2)cc1 (stereo unspecified) | inactive
CC(C)c1ccc(Cc2nnc(NCCCO)[nH]c2=O)cc1 | inactive
COc1ccc2c(c1OC)C(=O)N(c1ccc(O)cc1)C2 | inactive
COc1ccc2c(c1)C(c1cccs1)=NNC(c1cccnc1)=N2 | inactive
O=C(c1ccco1)N1CCN(C(=O)c2ccc(COc3ccc(F)cc3)o2)CC1 | inactive
O=C(Nc1ccc2oc(-c3ccc4ccccc4c3)nc2c1)c1cccs1 | 4.65 µM (active)

Structure (SMILES) | Potency
Cc1nc2ccccc2c(=O)n1NC(=O)c1ccccc1 | inactive
CCOc1ccccc1C1CC(c2ccccc2)Nc2nc(N)nn21 (stereo unspecified) | inactive
COc1cc2c(cc1OC)CC(=O)N(CCCN(C)C[C@H]1Cc3cc(OC)c(OC)cc31)CC2 | inactive
COc1ccc(CNS(=O)(=O)c2cc(-c3cc(C)no3)ccc2C(C)C)cc1 | inactive
COC(=O)C(C)n1cnc2c(nnn2-c2ccc(F)cc2)c1=O (stereo unspecified) | inactive
COCCn1c(CN(Cc2ccccc2)Cc2ccccc2)nc2c1c(=O)n(C)c(=O)n2C | 2.94 µM (active)
CCCc1ccc(C(=O)COC(=O)CN2C(=O)NC3(CCCCC3C)C2=O)cc1 (stereo unspecified) | inactive
COc1ccc2c(c1)N(C)/C(=C1/SC(=S)N(NC(C)=O)C1=O)S2 | inactive
CCOc1ccc(N(CC)S(=O)(=O)c2cccc3nsnc23)cc1 | 6.57 µM (active)
CC(C)N(Cc1ccccc1)C(=O)COC(=O)c1ccccc1SCC(=O)N1CCCC1 | inactive
CCOC(=O)c1cc2c(n(-c3ccc(C)cc3)c1=O)CCCC2=O | inactive
COc1ccccc1CCNC(=O)C1CCN(C(=O)/C=C/c2ccccc2)CC1 | inactive
CC(CC(=O)Nc1cc(C(F)(F)F)ccc1Cl)c1ccccc1 (stereo unspecified) | inactive
COc1ccc(C(=O)NCC(=O)N/N=C/c2ccc([N+](=O)[O-])s2)cc1OC | inactive
COc1ccc2c(C)cc3nnnn3c2c1 | inactive
COc1cc(CN2CCCC(C(=O)c3ccc(SC)cc3)C2)cc(Cl)c1O (stereo unspecified) | inactive
COc1ccc(CCn2c(-c3ccco3)nc3nc4ccccc4nc32)cc1OC | inactive
Cc1ccc(S(=O)(=O)N2CCOCC2)cc1C(=O)Nc1ccccc1N1CCCC1 | inactive
CCN1C(=O)[C@H]2[C@@H](c3ccc(-c4ccc(F)cc4)cc3)N[C@@](Cc3ccccc3)(C(=O)OC)[C@H]2C1=O | 5.86 µM (active)
CC(C)[C@H](NC(=O)N1c2ccccc2NC(=O)[C@@H]1C(C)C)C(=O)N[C@H](C(=O)O)c1ccccc1 | 8.28 µM (active)
CCCCCCCCCCOC(=O)Cn1c(COc2cccc(OC)c2)[n+](C)c2ccccc21 | 3.29 µM (active)
COc1ccc(C(=O)C2CCCN(C(=O)c3cnsn3)C2)c(C)c1 (stereo unspecified) | inactive
Cc1ccc(S(=O)(=O)N(CCCN(C)C)Cc2ccc3c(c2)OCO3)cc1 | inactive
COc1cc(OC)c(-n2c(C)cc(C=O)c2C)cc1Cl | 13.1 µM (active)
N/C(=N\OC(=O)N1c2ccccc2Sc2ccccc21)c1ccc(Br)cc1 | 10.4 µM (active)
Cc1cnc(C(=O)Oc2cccc(Cl)c2Cl)cn1 | inactive

Structure (SMILES) | Potency
C/C(=N\NC(=S)NC1CCCCC1)c1ccc(C)o1 | 4.65 µM (active)
O=C(Nc1nnc(Cc2ccc(Cl)cc2)s1)c1ccncc1 | inactive
C=CCNC(=S)N/N=C/c1ccc(OCc2ccccc2)cc1 | inactive
O=C(/C=C/c1ccccc1)N/C(=C/c1ccccc1)C(=O)Nc1ccccc1O | inactive
COc1ccc(N2C(=O)C3CCCN3C2c2cccc(OC)c2)cc1 (stereo unspecified) | inactive
COCCCNC(=O)C1CC(=O)N(c2ccc(C)cc2)C1 (stereo unspecified) | 11.7 µM (active)
Nc1nnc2c(C(F)(F)F)nc3ccccc3n12 | inactive
CCOC(=O)CN/C=C(\C#N)c1ccc(F)cc1 | inactive
Cc1ccc2c(c1)N(CC(=O)NCC1CCCO1)C(=O)CO2 (stereo unspecified) | 7.38 µM (active)
CCNS(=O)(=O)c1ccc(CCC(=O)N2CCN(c3ccc(OC)cc3)CC2)cc1 | inactive
COc1ccc(NC(=O)N2CCCC(C(=O)Nc3ccccc3OC)C2)cc1 (stereo unspecified) | inactive
Cc1[nH]nc(-c2ccc(OCc3cnn(-c4ccccc4)c3)cc2O)c1Oc1ccc(Cl)cc1 | 13.1 µM (active)
COc1ccc(OCc2cccc(C(=O)N3CCCC3)c2)cc1 | inactive
N#Cc1ccccc1S(=O)(=O)N1CCN(Cc2c(O)ccc3ccccc23)CC1 | inactive
CC(C)(C)c1ccc(Cn2nnc3c(=O)[nH]c(C4CCCN(C(=O)c5ccco5)C4)nc32)cc1 (stereo unspecified) | inactive
O=C(NC1CC1)c1ccc2c(c1)NC(=O)c1ccccc1S2 | 8.28 µM (active)
COCCN1C(=O)C(=O)/C(=C(/O)c2ccc(S(=O)(=O)N3CCOCC3)cc2)C1c1ccc(O)c(OC)c1 (stereo unspecified) | inactive
O=C(COC(=O)c1cccs1)Nc1ccccc1Cl | inactive
COc1ccc(F)cc1S(=O)(=O)NCC(c1ccc2c(c1)OCO2)N1CCN(C)CC1 (stereo unspecified) | inactive
COC(=O)c1ccc(NC(=O)CSc2nncn2-c2cccnc2)cc1 | inactive
O=C(NCCc1c[nH]c2ccc(Cl)cc12)c1ccc([N+](=O)[O-])cc1 | inactive
CCn1c(CC(=O)Nc2ccccc2C)nnc1SCC(=O)NC1=NCCS1 | inactive
CN(C)c1ccc(C2Nc3ccccc3C(=O)N2NS(=O)(=O)c2ccccc2)cc1 (stereo unspecified) | inactive
